High-throughput results as filed in PubChem.
Vif inh = HIV Vif self-association inhibitors, primary screen, imaging, HEK293T, single point; HEK293T cells, Vif self-association by quenched fluorescence, 24 h; inhibition, % at 7.49 µM; 340,000 compounds, 0.35% hits; AID 602346, 2012; in the data active = inhibition above about 50%, passing the limit was not always enough
NR3A LBD binder = binders of NR3A ligand-binding domain, primary screen, biophysical, differential scanning fluorimetry, uHTS; NR3A LBD differential scanning fluorimetry, Tm shift; 0% = protein alone, 100% = glycine-bound protein; Tm shift relative to glycine control, % at 25 µM; 340,000 compounds, 2.5% hits;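 active = melting temperature shift of at least 10% of the positive control shift, at one fixed dose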
SKN-1 inh = suppressors of acrylamide-induced Pgst-4::GFP reporter in worms, primary screen, SKN-1 inhibitor project, whole organism, uHTS, GFP/RFP fluorescence ratio, strain VP596. 360,000 compounds, 0.49% hits. C. elegans VP596 Pgst-4::GFP/RFP ratio, 24 h. inhibition, % at 21.8 µM;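 active = interference check ratio from 0.5 to 1.5 plus GFP to RFP signal ratio inhibition reaching or exceeding a fixed threshold, cut at about 30% in these data, passing the limit was not always enough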
NadD block = inhibitors of S. aureus NadD, primary screen, biochemical, colorimetric, uHTS. inhibition, % at 20 µM. AID 602399, 2012. 360,000 compounds, 0.78% hits. purified NadD enzyme, colorimetric absorbance read-out. Nicotinate-nucleotide adenylyltransferase NadD (Staphylococcus aureus N315); in the data active = inhibition above about 26%
esBAF inh = Bmi1 luciferase reporter increase in mESCs, primary screen, esBAF inhibitor project, mouse ES cells, Bmi1 luciferase knock-in, single point | AID 602393, 2012 | 350,000 compounds, 2% hits | reporter increase, % at 12.5 µM | 24 h; 100% = twice the neutral-well signal; in the data active = activation above about 40%;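 note: 0% = median of the plate's neutral control wells and 100% = double that signal; a rise in the Bmi1 reporter signal indicates esBAF inhibition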
SMARCA2 act = SMARCA2 (BRM) function activators, primary screen, cell-based, luminescence, high throughput; MG213 cells, MMTV-luciferase reporter, dexamethasone, overnight; activation, % at 9.1 µM; 370,000 compounds, 1% hits; AID 652017, 2013; in the data active = activation above about 7.8%;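 note: 0% = vehicle wells and 100% = reference activator wells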
Starred values were filed as active, the others as inactive; ? = inconclusive; . = not tested or not shown. An excerpt weighted towards active compounds, which were near 5.2% of everything screened.

SMILES	Vif inh	NR3A LBD binder	SKN-1 inh	NadD block	esBAF inh	SMARCA2 act
Cc1ccc(C)c(OCCn2nnc3ccccc32)c1	-5	3	15	-8	18	2
Cc1ccnc(NC(=O)c2ccc(Cl)c(S(=O)(=O)N3CCCCC3)c2)c1	-8	0	1	9	57*	-1
Cc1cccc(NC(=O)N2CCCCCC2)c1	0	-4	8	-9	43*	2
O=C(NCc1ccccc1)c1cccc(COc2ccccc2Cl)c1	-9	-8	10	-2	45*	3
O=c1[nH]cnc2sc(-c3ccccc3)cc12	-1	1	18	7	49*	7
O=S(=O)(Nc1nc2ccccc2nc1Nc1cccc(S(=O)(=O)N2CCCCC2)c1)c1ccccc1	-16	13*	2	25	.	-1
O=S(=O)(C/C(=C/CO)S(=O)(=O)c1ccccc1)c1ccccc1	62*	0	-14	2	-53	-10
Clc1ccc(-c2nnsc2SCc2ccccc2)cc1	5	-1	36*	19	31	1
COc1cc([N+](=O)[O-])ccc1-c1ccc(/C=C2\C(=O)ON=C2c2ccccc2)o1	1	0	28	45*	.	1
COc1ccccc1-c1csc(NC(=O)c2ccc(N3C(=O)CCC3=O)cc2)n1	-6	34*	3	-3	.	-4
Cc1noc(C)c1-c1ccc(C(=O)Nc2cccc(NS(C)(=O)=O)c2)c2occc12	-11	.	8	3	4	-1
C#Cc1ccc(C(=O)Nc2ccc(N3CCC(C)CC3)c(C(N)=O)c2)cc1	0	27*	-16	14	.	-1
OCCN1CCN(C(=S)c2ccc(Cl)cc2)CC1	.	2	-20	1	-2	0
O=C(Nc1ccc([N+](=O)[O-])cc1Cl)c1cc(Cl)ccc1O	?	20*	17	7	-71	-1
COC(=O)Cn1c2ccccc2c2nc3ccccc3nc21	-1	-4	4	1	50*	1
Cc1coc2c1C(=O)C(=O)c1c-2ccc2c(C)cccc12	-6	-10	-4	34*	-17	.
O=C(C[C@@H]1CC[C@H](NS(=O)(=O)c2ccc(F)cc2)[C@H](CO)O1)NCCN1CCCCC1	.	.	.	.	-4	.
Cc1ccc(/C=N/c2sc3c(c2C#N)CCCCC3)o1	2	-2	19	-1	4	-1
COc1cc(NC(=O)COc2ccc3c(C)cc(=O)oc3c2C)cc(OC)c1OC	14	14*	10	6	-15	3
CC(=O)c1sc(Nc2nc3cc4c(cc3s2)OCO4)nc1C	-14	5	12	-6	.	6
COc1ccc(NC(=O)Cn2nnc(-c3ccccc3NC(=O)c3cccs3)n2)cc1	16	10*	-4	-2	0	-1
CN1CCN(C(=O)C[C@@H]2C[C@H]3c4cc(NC(=O)Nc5ccccc5F)ccc4O[C@H]3[C@H](CO)O2)CC1	.	.	.	.	1	.
Cc1ccc(S(=O)(=O)N(C)C[C@@H]2Oc3ccc(NS(=O)(=O)c4cn(C)cn4)cc3CC(=O)N([C@@H](C)CO)C[C@H]2C)cc1	.	.	.	.	2	.
O=C(Oc1ccccc1-c1csnn1)c1cccs1	3	-2	0	-2	.	-4
Fc1ccc(NC(=S)Nc2cc(-c3ccccc3)[nH]n2)cc1Cl	-1	26*	-3	7	3	-8
